Among all 310,000 compounds or so, about 14,000 (4.5%) showed an effect of 50% or more. Effects have a minus sign here. This excerpt belongs to a sample that is enriched for strong results.
biological target: human ether-à-go-go-related gene (hERG) potassium channel (human, UniProt Q12809); experiment: primary screen, population patch clamp on CHO cells stably expressing hERG; higher = less effect of the substance
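Also: peak tail current of the secondary pulse compared with the same well before compound.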

human ether-à-go-go-related gene (hERG) potassium channel, sequence (Q12809 whole entry, looked up): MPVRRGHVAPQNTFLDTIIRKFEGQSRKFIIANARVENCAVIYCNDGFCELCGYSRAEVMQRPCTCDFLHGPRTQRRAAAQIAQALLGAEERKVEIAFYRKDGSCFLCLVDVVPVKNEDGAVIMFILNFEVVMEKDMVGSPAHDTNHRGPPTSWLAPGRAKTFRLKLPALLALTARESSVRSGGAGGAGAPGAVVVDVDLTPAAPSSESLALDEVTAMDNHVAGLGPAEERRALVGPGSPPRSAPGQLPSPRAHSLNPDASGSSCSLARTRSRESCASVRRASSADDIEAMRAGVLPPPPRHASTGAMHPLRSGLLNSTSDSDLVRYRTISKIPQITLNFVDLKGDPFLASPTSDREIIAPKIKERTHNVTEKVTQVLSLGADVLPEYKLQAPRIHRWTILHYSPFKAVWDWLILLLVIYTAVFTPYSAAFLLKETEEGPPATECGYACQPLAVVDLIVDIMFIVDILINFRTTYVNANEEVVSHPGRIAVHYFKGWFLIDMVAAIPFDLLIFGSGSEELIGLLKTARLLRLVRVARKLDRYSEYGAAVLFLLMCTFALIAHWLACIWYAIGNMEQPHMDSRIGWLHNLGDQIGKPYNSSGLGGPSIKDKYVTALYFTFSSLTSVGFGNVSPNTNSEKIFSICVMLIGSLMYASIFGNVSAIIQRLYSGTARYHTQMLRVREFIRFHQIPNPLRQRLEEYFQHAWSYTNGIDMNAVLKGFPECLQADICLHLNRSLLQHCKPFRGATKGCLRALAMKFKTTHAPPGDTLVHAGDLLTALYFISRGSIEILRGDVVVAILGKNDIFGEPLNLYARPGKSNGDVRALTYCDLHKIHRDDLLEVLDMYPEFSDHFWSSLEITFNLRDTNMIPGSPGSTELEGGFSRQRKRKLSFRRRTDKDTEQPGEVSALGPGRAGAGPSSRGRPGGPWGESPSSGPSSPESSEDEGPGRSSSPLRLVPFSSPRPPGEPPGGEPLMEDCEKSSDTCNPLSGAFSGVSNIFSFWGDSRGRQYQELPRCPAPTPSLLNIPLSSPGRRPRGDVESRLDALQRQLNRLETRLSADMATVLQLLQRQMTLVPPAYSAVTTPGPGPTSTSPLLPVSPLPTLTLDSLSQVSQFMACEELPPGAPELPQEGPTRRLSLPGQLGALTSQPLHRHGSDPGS

Row | Structure (SMILES) | hERG current change (%, negative = inhibition) at 10uM [%]
1 | C=CCn1c(SCC(=O)Nc2ccc3c(c2)OCCO3)nnc1-c1ccco1 | -63.3
2 | COC(=O)c1sccc1-n1cc(C#N)c(=O)n(C)c1=O | 17.9
3 | CCOC(=O)N1CCC(N2C(=O)c3ccccc3C2Nc2ccc(S(=O)(=O)N3CCCCC3)cc2)CC1 (stereo not shown) | -58
4 | Cc1ccnc(NC(=O)CCC(=O)N(CC(=O)NC(C)(C)C)c2ccc3c(c2)OCCO3)c1 | 17.8
5 | O=C(Nc1ccc(F)cc1)c1cccc(C(=O)Nc2ccc(F)cc2)c1 | -28.4
6 | COc1cccc(-c2nnc(SCC(=O)Nc3ccc4c(c3)OCCO4)n2Cc2ccco2)c1 | -15.1
7 | Cc1ccc(-n2c(=O)cc(NCc3cccnc3)[nH]c2=O)cc1 | -65.5
8 | COc1ccnc(CN(C)C(=O)C2CCC(=O)N(CCN(C)C)C2)c1 (stereo not shown) | 17.5
9 | C#CC[N+](C)(C)CC#Cc1ccccc1.[Br-] | 13.3
10 | O=C(NCC(O)COc1ccc([N+](=O)[O-])cc1)Nc1ccccc1 (stereo not shown) | -49.4
11 | CCCOc1ccc(N2C(=O)CC(SC(=NCC)NCC)C2=O)cc1 (stereo not shown) | 11.9
12 | Cc1ccccc1-c1nnn(CC(=O)N2CCN(C(=O)c3ccco3)CC2)n1 | -40.1
13 | O=C(O)C1CC(=O)N(c2ccc(F)c(F)c2)C1 (stereo not shown) | 13
14 | NC(=O)Cn1nnc(-c2ccc(CN3CCCCC3)cc2)n1 | 21.6
15 | CCNS(=O)(=O)c1ccc(CCC(=O)N2CCN(c3ccc(OC)cc3)CC2)cc1 | -8.99
16 | O=C(c1ccc(Br)o1)N1CCN(c2ccccn2)CC1 | -19.3
17 | COc1cc(NC(=O)Cn2nc(C(F)(F)F)c(Br)c2C)cc([N+](=O)[O-])c1 | 27.7
18 | Cc1cc(C)c2cc(CN(Cc3cccnc3)C(=O)c3ccc(F)cc3)c(Cl)nc2c1 | -64.7
19 | COc1cc2nc(CN3CCN(S(=O)(=O)c4c(F)cccc4F)CC3)[nH]c(=O)c2cc1OC | -33.4
20 | COC(=O)c1ccc(C)c(NC(=O)CCc2ccc(OC)cc2)c1 | -3.01
21 | Cc1c(CN2CCC(CO)(CCOc3ccccc3)CC2)c(=O)n(-c2ccccc2)n1C | -5.7
22 | O=[N+]([O-])c1ccc(C[n+]2cccc3ccccc32)cc1.[Cl-] | -3.07

Row | Structure (SMILES) | hERG current change (%, negative = inhibition) at 10uM [%]
23 | COc1ccc(NC(=O)CSc2ccc3nnc(-c4ccccn4)n3n2)cc1 | -20.9
24 | COC(=O)C1=C(c2ccc(C(C)=O)cc2)C[C@@H]2CC[C@H]1N2C(=O)N1CCCC1 | 0.9
25 | COc1ccc(CCNC(=O)c2cccc3ccccc23)cc1OC | 7.77
26 | CC1=C(C(=O)Nc2ccccn2)C(c2ccc(F)cc2)n2ncnc2N1 (stereo not shown) | -13.1
27 | O=C(O)CSCC(=O)Nc1cccc(C(F)(F)F)c1 | -6.67
28 | CC(C)(C)OC(=O)NC(CC(=O)OCc1ccccc1)C(=O)O (stereo not shown) | 10.1
29 | CCCc1cc(N2CCCC(C(=O)NCc3ccc4c(c3)OCO4)C2)n2ncnc2n1 (stereo not shown) | -78.4
30 | COc1ccc2cc(Br)ccc2c1CC(=O)NC(C)(C)C | 17.3
31 | COc1ccc(C(=O)NNc2cc(C)nc(NNC(=O)c3ccc(OC)cc3)n2)cc1 | 7.94
32 | O=c1[nH]c(CN2CCN(S(=O)(=O)c3ccc4ccccc4c3)CC2)nc2ccccc12 | 2.03
33 | Cc1ccccc1-c1nc(CN2CCC(C(=O)NCc3ccco3)CC2)c(C)o1 | -73.6
34 | CCN(CC(=O)NC1CCS(=O)(=O)C1)C(=O)COc1ccccc1-c1ccccc1 (stereo not shown) | 11.7
35 | O=C(Nc1ccc2oc(-c3cccnc3)nc2c1)c1ccc2c(c1)OCCO2 | 20.2
36 | O=C(N/N=C\c1ccc(Br)cc1)c1ccc(Cn2cccn2)o1 | -34.1
37 | CCc1ccc(-c2cc(C)no2)cc1S(=O)(=O)N1CCN(c2ccccn2)CC1 | 4.29
38 | O=C(NC1CCCc2c1cnn2-c1cc(F)cc(F)c1)c1ccncc1 (stereo not shown) | -64.1
39 | O=C(COc1ccc(Cl)cc1)N1CCN(c2ncccn2)CC1 | -9.42
40 | O=C(c1ccccc1-n1cccc1)N1N=C(C(F)F)CC1(O)C(F)F (stereo not shown) | -63.2
41 | Cc1ccc(S(=O)(=O)N2CCC(C(=O)NCCCN3CCCC3=O)CC2)cc1C | 7.98
42 | CCN(Cc1ccc(OC)c(F)c1)C(=O)c1cc2ccccc2o1 | -24.7
43 | COc1ccc(/C=N\NC(=O)c2ccccc2[N+](=O)[O-])cc1COc1c(F)c(F)c(F)c(F)c1F | 8.06
44 | Cn1c(=O)[nH]c(=O)c2c1nc(N1CCCCCC1)n2CCCSc1nc2ccccc2o1 | -38.3

Row | Structure (SMILES) | hERG current change (%, negative = inhibition) at 10uM [%]
45 | CCCC(=O)Nc1ccc(C(=O)O)cc1NC(=O)CCC | 8.09
46 | Cc1ccc(S(=O)(=O)N2CCN(c3ccccc3)CC2)cc1C | 6.82
47 | CC(c1ccon1)N(C)C(=O)CCc1nnc(Cc2ccc(-c3ccccc3)cc2)o1 (stereo not shown) | -21.7
48 | CCOc1ccc(CNC(=O)CCS(=O)(=O)Cc2cccc(Cl)c2)cc1OC | -12.1
49 | O=C(COC(=O)CCc1c[nH]c2ccccc12)NCc1ccc2c(c1)OCO2 | 13.2
50 | COc1ccc2[nH]cc(C(O)CN3CCC(C(N)=O)CC3)c2c1 (stereo not shown) | 12
51 | CCOc1ccc(NC(=O)CN(C)C(=O)c2cc(S(=O)(=O)N(C)C)ccc2N2CCCC2)cc1OCC | 6.11
52 | CN(C)CCNc1oc(-c2cccc(Cl)c2)nc1C#N | -36.2
53 | CC(C)CCOc1ccc(NC(=O)C2OC3OC(C)(C)OC3C3OC(C)(C)OC23)cc1 (stereo not shown) | 20.5
54 | CN1CCCCC1CCN1c2ccccc2Sc2ccc(S(C)=O)cc21.O=S(=O)(O)c1ccccc1 (stereo not shown) | -56
55 | CCn1cc(C2=NOC(C(=O)Nc3ccccc3C(=O)OC)C2)c(C)n1 (stereo not shown) | -3.86
56 | CC(CN1C(C)CCCC1C)OC(=O)c1ccc(Cl)cc1Cl (stereo not shown) | -51.7
57 | COc1ccccc1CC(=O)N1CCC(n2nccc2NC(=O)C2CCOC2)CC1 (stereo not shown) | 4.83
58 | Cc1nn(-c2ccc(F)cc2)c(C)c1CN1CCN(CCC(C)C)C(CCO)C1 (stereo not shown) | -36.3
59 | Cl.N#CC(c1ccccc1)C1CCN(Cc2ccccc2)CC1 (stereo not shown) | -50.9
60 | CCOC(=O)c1ccc(NC(=O)c2ccnn2C)cc1 | 4.61
61 | O=C(COC(=O)C1=NN(c2ccccc2)C(=O)CC1)Nc1ccc([N+](=O)[O-])cc1C(F)(F)F | 5.08
62 | CCN1CCCC1CNC(=O)c1cc2c(OC)c(OC)c(OC)cc2[nH]1 (stereo not shown) | 23.2
63 | O=C1N(Cc2cccnc2)C[C@@H]2C[C@@H](c3ccc4nsnc4c3)N3CCC[C@@]123 | -11.3
64 | O=C(Nc1ccccc1N1CCN(C(=O)c2ccccc2)CC1)c1cccc(Cl)c1 | -67.8
65 | Clc1ccc2c(c1)c1cc(Cl)ccc1n2CN1CCOCC1 | -1.99
66 | Cn1c(=O)cc(OCC(=O)NCCCN2CCN(c3ccccc3F)CC2)c2ccccc21 | -45.4

Row | Structure (SMILES) | hERG current change (%, negative = inhibition) at 10uM [%]
67 | O=c1c2c(-c3ccccc3)csc2nc2n1CCC2 | 14.5
68 | CCOc1cc(/C=C(\C#N)C(=O)NCc2cccnc2)ccc1O | -8.66
69 | Cc1cccc(OC(C)C(=O)Nc2nccs2)c1 (stereo not shown) | 8.8
70 | Cc1n[nH]c(C)c1S(=O)(=O)N1CCCC(C(=O)NCC2COc3ccccc3O2)C1 (stereo not shown) | 0.365
71 | OC1CCCN(Cc2ccc3ccc4cccc5ccc2c3c45)C1 (stereo not shown) | -4.79
72 | O=C(c1ccco1)N1CCN(Cc2nc3ccc([N+](=O)[O-])cc3c(=O)n2-c2ccccc2F)CC1 | -68.3
73 | Cn1c(SCc2nc3ccccc3c(=O)[nH]2)nc2ccccc21 | 0.933
74 | Cc1ccc(C(=O)Nc2ccccc2C(=O)O)cc1S(=O)(=O)NCc1ccccc1 | 9.8
75 | COc1c(Cl)cc(Cl)cc1C(=O)Nc1ccc(CN2CCCCC2)cc1 | -65.1
76 | COc1ccc(CN2CCN(CC=C(C)C)C(CCO)C2)cc1Cn1cncn1 (stereo not shown) | -0.719
77 | O=C(CC(CC(=O)c1ccccc1)c1ccccc1)c1ccccc1 | 0.181
78 | COc1ccc(CCC(=O)NCC(c2ccco2)N2CCc3ccccc32)cc1 (stereo not shown) | -44.2
79 | O=C(CCN1CCCCC1)Nc1ccc(Br)cc1 | -37.9
80 | OCCC1CN(Cc2nc3c(s2)CCCC3)CCN1Cc1ccsc1 (stereo not shown) | -14.6
81 | COc1cc(/C=C/C(=O)OCC(=O)Nc2cc(C(F)(F)F)ccc2N2CCOCC2)ccc1O | -0.592
82 | O=C(Nc1cccc(C(F)(F)F)c1)c1cc[n+]([O-])cc1 | 21.2
83 | COc1ccc(-c2ccc(SCC(=O)NC3CCCCC3)nn2)cc1OC | 16.4
84 | Cc1ccc(C(=S)N2CCN(Cc3ccccc3)CC2)cc1 | -42.9
85 | CCCNc1nc2c(c(=O)n(C)c(=O)n2C)n1Cc1ccc(F)cc1 | -12.8
86 | O=C(CSc1ncccc1C(=O)O)c1ccccc1 | 6.47
87 | COc1ccc(C[C@H]2CN3C(=NC[C@H]3Cc3ccccc3)N2CCNC(=O)CCC2CCCCC2)cc1 | -71.9
88 | COc1ccc(CN2CCCC(C(=O)c3ccc(Cl)cc3)C2)c(O)c1 (stereo not shown) | -67.7
